IL-1B inflam inh = blocks inflammasome-driven IL-1 beta release | THP-1 LPS/ATP IL-1B secretion, AlphaLISA, 16 h; active compounds read low | activity change, % at 57.5 µM | 360,000 compounds, 4.7% hits | AID 743279; in the data active means activity change below about -50%; inconclusive means mostly about -30% to -49%
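THP-1 cells pretreated 1 hr with compounds (up to 57.5 uM final), then stimulated with LPS (250 ng/mL final) plus ATP (1.25 mM final); secreted IL-1B measured by AlphaLISA after 16 hr, decreased signal indicating inhibition.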
D3 ag = D3 dopamine receptor (human) agonism | AID 652048 | max activation, % | 410,000 compounds, 0.58% hits | D3R DiscoveRx beta-arrestin cells, luminescence, 90 min; in the data active means max activation above about 30%
Target sequence (P35462 whole entry, looked up): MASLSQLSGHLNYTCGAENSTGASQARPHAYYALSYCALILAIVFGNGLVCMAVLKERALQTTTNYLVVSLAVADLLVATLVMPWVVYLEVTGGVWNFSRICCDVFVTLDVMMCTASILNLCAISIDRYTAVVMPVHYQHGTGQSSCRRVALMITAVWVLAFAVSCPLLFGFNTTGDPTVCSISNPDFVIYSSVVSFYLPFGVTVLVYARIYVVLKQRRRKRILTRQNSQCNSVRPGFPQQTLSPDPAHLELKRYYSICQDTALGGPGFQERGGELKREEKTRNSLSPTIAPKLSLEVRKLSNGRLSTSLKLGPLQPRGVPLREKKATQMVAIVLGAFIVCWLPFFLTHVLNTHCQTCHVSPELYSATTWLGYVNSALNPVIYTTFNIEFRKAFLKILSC
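Cells at 1500/well, incubated overnight, then treated with pinned compounds (dopamine as control) for 90 min at 37 degrees C. DiscoveRx reagent added for 30 - 60 minutes at room temperature; luminescence read.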
DRD3 antagonist = D3 dopamine receptor (human) antagonism. P35462. D3R cells, DiscoveRx beta-arrestin luminescence, antagonist mode; active compounds read low. 360,000 compounds, 2.5% hits. AID 652054. max response, negative = inhibition, %; in the data active means max response below about -50%; inconclusive means no clear call, values can overlap the other calls
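Cells plated overnight at 1500 cells/well, then exposed to library compounds with dopamine controls for 90 minutes at 37 degrees C. DiscoveRx reagent added for 30–60 minutes at room temperature; luminescence read, quantitative HTS format.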
a7 integrin act = activates integrin-mediated alleviation for muscular dystrophy. alpha7betagal myoblasts, beta-gal FDG fluorescence, 48 h. Potency, µM (top dose mostly 38.3 µM), most hits filed as activators. 350,000 compounds, 0.064% hits; further: nearly all actives have a fitted effect of over 60% in size
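alpha7betagal+/- myoblasts (passage 13, 250/well) treated 48 h at 37C with compounds at 1:260 dilution of DMSO stock. Lysed, then beta-galactosidase activity read as FDG fluorescence (ex 480/em 540) after 30 min, with pre-read for autofluorescence.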
S2 tox = viability counter-screen for ATXN expression inhibitors; Potency, µM (doses to about 56.7 µM), most hits filed as cytotoxic; 400,000 compounds, 0.49% hits; AID 651635; S2 cells (HEK-293 line with an ATXN2-luciferase reporter) viability, CellTiter-Fluor protease fluorescence, 24 h; further: nearly all actives have a fitted effect of over 40% in size
ATXN2 expr inh = inhibitors of ATXN2 expression. 360,000 compounds, 0.72% hits. Potency, µM (top dose mostly 57 µM), actives largely listed as inhibitors. HEK-293 ATXN2-luciferase reporter, luminescence, 24 h; further: nearly all actives have a fitted effect of over 55% in size
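qHTS (up to 57 uM final) was run with 24 h compound exposure of reporter cells at 37 °C. Each well was multiplexed: SteadyGlo luminescence measured ATXN2-luciferase expression after a fluorogenic Gly-Phe-AFC viability readout (25 uM final).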
Numbers stand for hits; n = inactive; u = inconclusive; x = not tested or not shown; ! = a repeat was not active; [ ] = another dose, or the depositor's remark. An excerpt weighted towards active compounds, which were near 7% of everything screened. Unless noted, the call rests on the fitted dose curve; in most records, active means well fitted curve in the direction sought with a large enough effect; inconclusive means small, poorly fitted or top-dose-only effect, or another doubt; inactive means no such curve, though single readings can be large; an effect the other way counts as inactive or inconclusive.

SMILES	IL-1B inflam inh	D3 ag	DRD3 antagonist	a7 integrin act	S2 tox	ATXN2 expr inh
CCOc1ccc(-c2c(C)nn3c(C)c(C(=O)NCc4ccc(C)o4)cnc23)cc1OCC	x	n	x	x	n	n
COc1ccc(-c2c(C(F)(F)F)oc3cc(OCC(=O)Nc4ccccc4C(F)(F)F)ccc3c2=O)cc1OC	n	n	n	n	n	n
O=C(NNC(=S)Nc1cccc(C(F)(F)F)c1)c1ccc(Cl)cc1Cl	-52.2	n	n	n	n	n
C=C1C(=O)c2sccc2C(c2ccc(OC)c(OC)c2)C1COC(C)=O (stereo not drawn)	-101	n	-116	n	x	u
Cc1c(NC(=O)c2ccc(C(C)(C)C)cc2)cccc1[N+](=O)[O-]	-51.7	n	n	n	n	n
O=C(C1CCC(CNS(=O)(=O)c2cccs2)CC1)N1CCN(c2ccc(Cl)cc2)CC1 (stereo not drawn)	n	41!	n	n	n	u
Cc1nn(Cc2ccc(Cl)cc2Cl)c(C)c1NC(=O)c1ccc(COc2cc(Cl)ccc2Cl)o1	u	n	n	n	n	n
COc1ccc(-c2ccc3c(c2)S(=O)(=O)c2cccc(C(=O)N4CCN(c5ccc(Cl)cn5)CC4)c2C3=O)cc1OC	n	n	n	n	n	n
OC[C@@H]1[C@@H](c2ccc(Cl)cc2)C(c2ccc(F)cc2)=NN1c1ccccc1	n	n	n	n	x	n
COC(=O)[C@@]12C[C@@H](CC(=O)NCc3cccc4ccccc34)C(=O)N(Cc3ccccc3)C1=CCC(C)(C)C2	-61	n	n	x	x	x
O=C(/C=C/c1cccc(Cl)c1)N1CCC(Cc2ccccc2)CC1	u	n	n	n	u	n
O=C(Nc1cccc(C(=O)O)c1)Nc1ccc2c(c1)OCO2	n	n	n	n	n	5.01µM
Cc1ccc(S(=O)(=O)Nc2ccc3c(c2)nc2n3CCN(Cc3ccccc3)C2)cc1	-68.7	n	-51.3	n[7.66 µM]	n	u
CC(C)(C)c1ccc(C(=O)Nc2ccc(CN3CCS(=O)(=O)CC3)cc2)cc1	-60	n	n	n	n	u
O=C(N/N=C/c1ccccc1O)C1CC(=O)N(c2ccc(Cl)cc2)C1 (stereo not drawn)	n	n	n	n	n	6.31µM
Cc1nn(CC(=O)N(C)Cc2ccc(F)cc2)c(C)c1[N+](=O)[O-]	n	n	n	n	n	n
Cn1nnnc1SCc1ccc(C(=O)Nc2nccs2)cc1	n	n	n	n	n	n
C=CC[C@H](CC(=O)N(CCO)Cc1ccccc1)C(=O)N[C@H](COC(=O)[C@@H](CC=C)CC(=O)OC(C)(C)C)Cc1ccccc1	-80	n	n	n	x	u
COc1ccc(Nc2nc(-c3c(C)nc4ncccn34)cs2)cc1	-61	n	n	n	u	x
CC(=O)c1c(C)oc2ccc(N(C(C)=O)S(=O)(=O)c3ccc(Cl)c([N+](=O)[O-])c3)cc12	-117	n	u	n	x	25µM
CC(=O)c1cc(C)ccc1OC(=O)CCN1C(=O)C2C3c4ccccc4C(c4ccccc43)C2C1=O (stereo not drawn)	n	37.8	n	n	n	n
Cc1[nH]c(C)c2c(=O)n(Cc3ccc(Cl)cc3)ncc12	n	n	n	n	n	x
O=C(O)c1n[nH]c2c1CCCCC2	n	n	n	n	n	n
NC(=O)C(c1ccc(Br)cc1)c1ccc(C(=O)c2ccccc2)cc1 (stereo not drawn)	-91	n	n	n	n	n
Cc1ccccc1N(C(=O)Cn1nnc(-c2ccc(F)cc2)n1)C(C(=O)NC(C)(C)C)c1ccncc1 (stereo not drawn)	-57.1	n	n	n	n	n
SMILES	IL-1B inflam inh	D3 ag	DRD3 antagonist	a7 integrin act	S2 tox	ATXN2 expr inh
O=C(CSc1ncnc2c1oc1ccccc12)OCc1ccccc1	n	30.3	n	n	n	n
COC(=O)[C@@]12CCCN1[C@H](c1ccc(-c3ccc4c(c3)OCO4)c(OC)c1)[C@H]1C(=O)N(C)C(=O)[C@H]12	n	n	n	n	n	n
COCc1c(C(=O)N2CCN(CCOc3ccccc3)CC2)oc2ccccc12	n	88	n	n	n	n
O=C(Nc1ccc(F)cc1)[C@H](Cc1ccccc1)N1Cc2ccccc2C1=O	x	n	x	x	u	n
O=C(/C=C/c1ccc(OCc2ccccc2)c(OCc2ccccc2)c1)c1cccnc1	-95	n	n	n	u	n
Cc1ccc2c(c1)nc(NCCCO)n2C	n	n	n	n	n	n
CC1/C(=N/O)C(CN(C)C)C2CC1C2(C)C (stereo not drawn)	n	n	-69	n	u	n
O=S(=O)(/N=C(/Nc1ccccn1)c1ccccc1)c1ccccc1	n	n	n	n	n	n
CCn1cc(Cl)c(C(=O)Nc2ccc3c(c2)OCCO3)n1	n	n	n	n	n	n
Cc1cccc(-n2cc(-c3ccccc3)c3c(=O)[nH]cnc32)c1	-87.7	n	n	n	n	n
Cc1ccccc1NC(=O)Cc1nc(COC(=O)c2ccc(NC(N)=O)cc2)cs1	n	n	n	n	n	n
CCOC(=O)c1cc2c(=O)n3ccccc3nc2n(CCCOC)c1=NC(C)=O	n	n	n	n	x	n
O=C(CN1C(=O)COc2ccccc21)NCCCN1CCc2ccccc2C1	n	n	-77	n	n	n
CCCCC(=O)Nc1cccc(-c2csc(-c3ccccc3)n2)c1	-79	n	n	n	n	n
CN1C2C=C3C(C#N)=C(N)C(C#N)(C#N)C(c4ccc(Br)cc4)C3C1CC2 (stereo not drawn)	-101	n	n	n	u	n
Cc1ccc(C(O)(c2ccccc2)c2ccccc2C(C)N(C)C)c(C)c1 (stereo not drawn)	-68.4	n	n	n	u	u
NC(=O)CC[C@@H]1NC(=O)[C@H](CO)NC(=O)c2cc([N+](=O)[O-])cc(I)c2OCC[C@@H](C(N)=O)NC1=O	n	n	n	n	u	n
O=C(/C=C/c1ccccc1)N1CCN(CCN2C(=O)c3cccc4cccc(c34)C2=O)CC1	n	n	-96	n	n	n
Cc1ccc(S(=O)(=O)CCC(=O)Nc2nnc(-c3ccco3)o2)cc1	n	n	n	n	u	n
CCOc1c2ccc(C(=O)NCc3ccc(C(F)(F)F)cc3C(F)(F)F)cc2nn1C	-51	n	n	n	n	n
C/C(=N\Nc1ccc(Cl)c(C(=O)O)c1)c1ccccn1	n	n	n	u	25µM	n
CC(C)(CC(=O)O)CC(=O)Nc1ccc(Oc2ccc(C(C)(C)C)cc2)nc1	n	n	n	u	n	n
COc1ccnc(Oc2cc(Cl)cc(Cl)c2)c1C#N	n	n	n	n	n	n
